Source: PubChem BioAssay (Tox21)
Inconclusive results are not listed. Entries that show only a call come without a potency. Active and inactive are the calls of the source. Unless noted, calls come from the whole dose curve; as a rule, active = well fitted curve in the direction sought with a large enough effect in the repeat runs; inconclusive = weak or mixed curves; inactive = no such curve, though single readings can be large; an effect the other way counts as inactive or inconclusive.

Legend:
[1] = qHTS assay for small molecule agonists of the p53 signaling pathway (AID 651631; calls by dose curve; note: nearly all actives have a fitted effect of over 15% in size)
Outline: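 Beta-lactamase reporter activity under p53 response elements was quantified in HCT-116 cells by FRET fluorescence, following 16 h incubation with test compounds at 37 °C and 2 h substrate development at room temperature.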

[2] = qHTS assay for small molecules that induce genotoxicity in human embryonic kidney cells expressing luciferase-tagged ATAD5 (AID 651632); note: nearly all actives have a fitted effect of over 15% in size
Outline: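 Reporter cells (HEK293T) express luciferase-tagged ATAD5, a protein that accumulates after DNA damage. Treat 16 hr at 37C/5% CO2, add Amplite, wait 30 min at RT, and read luminescence.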

[3] = qHTS assay for small molecule agonists of the p53 signaling pathway - cell viability (AID 651633; calls by dose curve;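 note: p53RE-bla HCT reporter cells with a stable beta-lactamase p53 reporter; series mostly up to about 83 µM; nearly all actives have a fitted effect of over 30% in size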)
Outline: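 Viability counter-read: CellTiter-Glo luminescence (30 min, room temperature) in the same p53RE-bla plates. These plates had been exposed to compounds for 16 h at 37 C.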

[4] = qHTS assay for small molecules that induce genotoxicity in human embryonic kidney cells expressing luciferase-tagged ATAD5 - cell viability (AID 651634; calls by dose curve; note: nearly all actives have a fitted effect of over 25% in size)
Outline: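 Seeding of 2,000 HEK293T ATAD5-luciferase cells per well preceded pin-tool compound transfer. Plates sat 15.5 hr at 37C under 5% CO2, then fluorescence was read after 30 min with CellTiter-Fluor.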

[5] = qHTS assay for small molecule disruptors of the mitochondrial membrane potential - cell viability (AID 720634; calls by dose curve;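 note: human HepG2 liver cancer cells; series mostly up to about 83 µM; nearly all actives have a fitted effect of over 20% in size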)
Outline: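 Measuring cytotoxicity alongside mitochondrial potential, the screen quantified ATP by luminescence in HepG2 cells after 1 hr compound incubation and a 30 min room-temperature CellTiter-Glo step.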

[6] = qHTS assay for small molecule disruptors of the mitochondrial membrane potential (AID 720635); note: potency is the fitted concentration of half-maximal effect
Outline: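 Mitochondrial membrane potential tracked with Mito-MPS dye, red aggregates (ex 540/em 590 nm) against green monomers (ex 490/em 535 nm). Compound treatment 1 hr at 37C, dye 30 min in HepG2.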

[7] = qHTS assay to test for compound auto fluorescence at 590 nm (red) in HepG2 cells (AID 720674)
Outline: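 Red autofluorescence (Ex/Em 540/590 nm, Rose Bengal sodium equivalents) was measured in HepG2 cells, 2,000 per well in MEM plus 10% FBS, plated overnight at 37 C. Readings were taken 1 hr after adding 23 nL compound or DMSO, at 37 C and 5% CO2.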

[8] = qHTS assay to test for compound auto fluorescence at 535 nm (green) in HepG2 cells (AID 720675)
[9] = qHTS assay to test for compound auto fluorescence at 460 nm (blue) in HEK293 cells (AID 720678)
Outline: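 Cells were seeded and left to adhere for 4-5 hr at 37C. Compounds were then pin-transferred. After an overnight incubation at 37C under 5% CO2, intrinsic fluorescence at 405/460 nm was measured and referenced to triamterene.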

[10] = qHTS assay to test for compound auto fluorescence at 590 nm (red) in HEK293 cells (AID 720679)
Outline: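 Each well held 2,000 HEK293 cells in medium containing 10% dialyzed FBS. Following 4-5 hr attachment at 37C, 23 nL test compound or DMSO was added; plates sat overnight, and red fluorescence (540/590nm) was recorded.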

[11] = qHTS assay to test for compound auto fluorescence at 535 nm (green) in HEK293 cells (AID 720680)
[12] = qHTS assay to test for compound auto fluorescence at 460 nm (blue) in HEK293 cell free culture (AID 720681)
Outline: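 Blue fluorescence (Ex 405/Em 460 nm, triamterene-equivalent) was read immediately after pin transfer of compound or DMSO into medium (DMEM, 10% FBS) without cells.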

[13] = qHTS assay to test for compound auto fluorescence at 535 nm (green) in HEK293 cell free culture (AID 720682)
Outline: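 Each library compound, or DMSO control, is added by pintool to medium alone, comprising DMEM and 10% FBS. Emission at 535 nm following 485 nm excitation is quantified against fluorescein.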

[14] = qHTS assay to test for compound auto fluorescence at 590 nm (red) in HepG2 cell free culture (AID 720684)
Outline: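 Plate contents were MEM with 10% FBS plus test compound or DMSO, no cells. Fluorescence was recorded with 540 nm excitation and 590 nm emission.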

[15] = qHTS assay to test for compound auto fluorescence at 460 nm (blue) in HepG2 cell free culture (AID 720685)
Outline: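 Compound (23 nL) or DMSO pinned into cell-free MEM with 10% FBS; blue fluorescence read at 405/460 nm excitation/emission, expressed as auto-fluorescence equivalency to triamterene.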

[16] = qHTS assay to test for compound auto fluorescence at 535 nm (green) in HepG2 cell free culture (AID 720686)
[17] = qHTS assay to test for compound auto fluorescence at 460 nm (blue) in HepG2 cells (AID 720687)
Outline: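 Blue-channel autofluorescence (Ex/Em 405/460 nm, triamterene-equivalent) was measured after 1 hr compound exposure at 37 C, 5% CO2. Cells were HepG2, plated overnight at 37 C in MEM plus 10% FBS.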

[18] = target: Glucocorticoid receptor (Homo sapiens) (UniProt P04150); experiment: qHTS assay to identify small molecule antagonists of the glucocorticoid receptor (GR) signaling pathway (AID 720692; active = well fitted inhibition curve with a large enough effect in the signal ratio in the repeat runs, not every such curve was filed as active; the % refers to the signal ratio)
Glucocorticoid receptor (Homo sapiens), sequence (P04150 whole entry, looked up): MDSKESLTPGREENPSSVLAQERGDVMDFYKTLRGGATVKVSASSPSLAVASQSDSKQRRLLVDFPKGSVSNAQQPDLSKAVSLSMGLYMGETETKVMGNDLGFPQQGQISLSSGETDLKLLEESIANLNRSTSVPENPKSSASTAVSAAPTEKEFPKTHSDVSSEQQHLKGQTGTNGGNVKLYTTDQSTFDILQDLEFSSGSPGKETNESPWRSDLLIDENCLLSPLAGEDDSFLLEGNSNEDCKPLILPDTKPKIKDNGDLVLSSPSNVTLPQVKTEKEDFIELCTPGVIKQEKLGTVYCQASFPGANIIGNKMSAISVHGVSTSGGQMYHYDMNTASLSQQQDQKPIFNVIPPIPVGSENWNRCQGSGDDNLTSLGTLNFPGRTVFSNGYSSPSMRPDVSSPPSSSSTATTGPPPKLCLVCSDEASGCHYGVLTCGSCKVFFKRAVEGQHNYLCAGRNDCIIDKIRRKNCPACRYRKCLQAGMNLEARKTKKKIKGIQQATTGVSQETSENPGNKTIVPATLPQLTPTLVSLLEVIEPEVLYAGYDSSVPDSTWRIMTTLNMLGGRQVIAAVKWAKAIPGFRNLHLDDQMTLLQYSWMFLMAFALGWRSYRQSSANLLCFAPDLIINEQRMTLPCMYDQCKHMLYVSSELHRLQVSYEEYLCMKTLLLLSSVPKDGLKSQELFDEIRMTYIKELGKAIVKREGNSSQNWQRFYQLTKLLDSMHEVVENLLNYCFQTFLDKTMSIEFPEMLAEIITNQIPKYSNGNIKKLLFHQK
Outline: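 Dexamethasone (5 nM final) stimulated a stably integrated GRE-beta-lactamase reporter in HeLa cells during 18 h co-incubation with compounds; signal was quantified as fluorescence intensity of B/G FRET substrate after 2 h.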

[19] = qHTS assay to test for compound auto fluorescence at 590 nm (red) in HEK293 cell free culture (AID 720683)
Outline: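 Red-channel autofluorescence of compounds in culture medium (DMEM, 10% FBS), no cells, measured at 540/590 nm. Rose Bengal sodium is the reference fluorophore for equivalence.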

[20] = target: Glucocorticoid receptor (Homo sapiens) (UniProt P04150); experiment: qHTS assay to identify small molecule agonists of the glucocorticoid receptor (GR) signaling pathway (AID 720691; active = well fitted activation curve with a large enough effect in the signal ratio in the repeat runs, not every such curve was filed as active; the % refers to the signal ratio)
Outline: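 Reporter read-out: fluorescence intensity following 2 h room-temperature LiveBLAzer B/G FRET substrate loading. Prior step: GR-bla HeLa cells held 4 h, then treated 18 h at 37 C.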

Row | Compound | outcome [1] | outcome [2] | outcome [3] | Potency [4] | Potency [5] | Potency [6] | outcome [7] | outcome [8] | outcome [9] | outcome [10] | outcome [11] | outcome [12] | outcome [13] | outcome [14] | outcome [15] | outcome [16] | outcome [17] | Potency [18] | outcome [19] | outcome [20]
1 | CC1(C)CC(N)CC(C)(CN)C1 (stereo unspecified) | inactive | inactive | inactive | inactive | inactive | inactive | inactive | inactive | inactive | inactive | inactive | inactive | inactive | inactive | inactive | inactive | inactive | inactive |  | 
2 | C=CC[N+](C)(C)CC=C | inactive | inactive | inactive | inactive | inactive | inactive | inactive |  | inactive |  | inactive | inactive | inactive | inactive | inactive | inactive | inactive | inactive | inactive | inactive
3 | NC(=S)NNC(N)=S | inactive | inactive | inactive | inactive | inactive | inactive | inactive |  | inactive | inactive |  | inactive | inactive | inactive | inactive | inactive |  | inactive |  | inactive
4 | CCCCCCCC=O | inactive | inactive | inactive | inactive | inactive |  |  | inactive | inactive | inactive | inactive | inactive | inactive | inactive | inactive | inactive | inactive |  |  | 
5 | NCCN1CCNCC1 | inactive | inactive | inactive | inactive |  | inactive |  |  | inactive | inactive | inactive | inactive | inactive | inactive | inactive | inactive | inactive |  | inactive | 
6 | CCCOC(=O)c1ccccc1 | inactive | inactive | inactive | inactive | inactive | inactive | inactive | inactive | inactive |  |  | inactive | inactive | inactive | inactive | inactive | inactive | inactive |  | inactive
7 | C=CCCCCCCCCC(=O)O | inactive | inactive | inactive | inactive | inactive |  |  |  | inactive | inactive | inactive | inactive | inactive | inactive | inactive | inactive |  | inactive | inactive | inactive
8 | C=CC(=O)OCCC(=O)O | inactive | inactive | inactive | inactive |  | inactive | inactive | inactive | inactive |  |  | inactive | inactive | inactive | inactive | inactive |  |  | inactive | 
9 | COCCCN | inactive | inactive | inactive | inactive | inactive | inactive | inactive | inactive | inactive | inactive | inactive | inactive | inactive | inactive | inactive | inactive |  | inactive | inactive | inactive
10 | CCCCCCO | inactive | inactive | inactive | inactive | inactive | inactive |  | inactive | inactive |  | inactive | inactive | inactive | inactive | inactive | inactive | inactive | inactive |  | 
11 | c1ccc2c(c1)Cc1ccccc1-2 | inactive | inactive | inactive | inactive |  | inactive |  |  | inactive |  | inactive | inactive | inactive | inactive | inactive | inactive |  | inactive |  | 
12 | O=C(O)CCCCCCCCC(=O)O | inactive | inactive | inactive | inactive |  | inactive |  |  | inactive | inactive |  | inactive | inactive | inactive | inactive | inactive | inactive |  | inactive | 
13 | O=C1C(c2[nH]c3ccccc3c2O)=Nc2ccccc21 | inactive | inactive | inactive | inactive | inactive | 4.22 µM (active) |  | inactive | inactive | inactive | inactive | inactive | inactive | inactive | inactive | inactive | inactive |  | inactive | 
14 | O=C1CCCC1 | inactive | inactive | inactive | inactive |  | inactive |  | inactive | inactive |  |  | inactive | inactive | inactive | inactive | inactive | inactive | inactive | inactive | inactive
15 | Clc1ccccn1 | inactive | inactive | inactive | inactive |  | inactive | inactive | inactive | inactive | inactive | inactive | inactive | inactive | inactive | inactive | inactive |  |  |  | 
16 | COCCOC(=O)c1ccccc1C(=O)OCCOC | inactive | inactive | inactive | inactive | inactive | inactive | inactive | inactive | inactive | inactive | inactive | inactive | inactive | inactive | inactive | inactive |  | inactive |  | 
17 | CCCCCCC=O | inactive | inactive | inactive | inactive | inactive |  | inactive | inactive | inactive | inactive |  | inactive | inactive | inactive | inactive | inactive | inactive | inactive | inactive | inactive
18 | CCCCCCCCCCCCCCCC(=O)OC(C)C | inactive | inactive | inactive | inactive | inactive | inactive | inactive |  | inactive | inactive | inactive | inactive | inactive | inactive | inactive | inactive | inactive |  | inactive | 
19 | CC(CCO)CC(C)(C)C (stereo unspecified) | inactive | inactive | inactive | inactive |  | inactive |  |  | inactive |  | inactive | inactive | inactive | inactive | inactive | inactive |  | inactive | inactive | inactive
